# Compounds with a hit are over-represented: about 3.5% of the library has one in this group of screens.
# TEAD-YAP inh – TEAD-YAP interaction inhibition; 1.4% of 640,000 active; AID 1259422; inhibition, % at 9.12 µM; HEK-TIYL cells, TEAD-Gal4/YAP UAS-luciferase luminescence; in the data active means inhibition above about 32%
# GPR151 ag – human GPR151 activation. PathHunter beta-arrestin GPR151 cells, luminescence. activation, % at 11.2 µM. 1% of 650,000 active. AID 1508602; in the data active means activation above about 4.9%
# Target sequence (Q8TDV0 whole entry, looked up): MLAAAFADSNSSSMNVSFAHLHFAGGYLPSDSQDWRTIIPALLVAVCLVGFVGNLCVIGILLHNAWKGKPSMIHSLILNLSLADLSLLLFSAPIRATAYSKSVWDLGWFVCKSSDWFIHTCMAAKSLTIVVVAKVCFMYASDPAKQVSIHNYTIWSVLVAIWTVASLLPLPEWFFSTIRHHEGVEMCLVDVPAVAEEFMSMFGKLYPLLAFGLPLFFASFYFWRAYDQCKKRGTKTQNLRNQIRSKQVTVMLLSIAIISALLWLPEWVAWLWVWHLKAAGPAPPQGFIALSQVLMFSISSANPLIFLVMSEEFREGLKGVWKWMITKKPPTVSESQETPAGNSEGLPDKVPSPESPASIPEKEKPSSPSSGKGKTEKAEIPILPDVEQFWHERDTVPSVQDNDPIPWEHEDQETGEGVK
# MITF inh – inhibitors of human MITF. O75030. AlphaScreen MITF homodimerization, bead proximity signal. inhibition, % at 2.6 µM. 0.91% of 650,000 active; in the data active means inhibition above about 50%
# FBW7 act – activators of human E3 ligase FBW7. 0.13% of 650,000 active. Q969H0. AlphaScreen FBW7–phospho-cyclin E peptide binding, activator screen. normalized activity (activation), % at 26.1 µM. AID 1259310; in the data active means normalized activity above about 1.9%;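 further: purified mutant Fbw7 with reduced substrate affinity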
# GPR151 conf act – human GPR151 activation, confirmation screen; GPR151 PathHunter beta-arrestin cells, luminescence, 90 min; % of EA-reagent control over plate median; shares compounds with GPR151 ag; 6,700 tested, under 10 active; activation, % at 11.2 µM;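 active means mean percent activation across replicates above the confirmation screen cutoff of 4.91%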
# GPR119 ag – activates human GPR119 in a GPR151 counter-screen; shares compounds with GPR151 ag; GPR119 PathHunter beta-arrestin cells, luminescence, 90 min; 0 = compound-well median, 100 = enzyme-acceptor control; activation, % at 11.2 µM; 0.3% of 6,700 active; AID 1508611;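 active means mean percent activation in the counterscreen above 29.09%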;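 further: counterscreen on off-target GPR119 to flag nonselective hits from the GPR151 activator screen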
# A number is an active result; n = inactive; x = no result given; ! = not active in a repeat.
SMILES,TEAD-YAP inh,GPR151 ag,MITF inh,FBW7 act,GPR151 conf act,GPR119 ag
Cc1nc(NC2CCCCC2)cc(-c2cncc(Br)c2)n1,n,n,n,n,x,x
C=CCc1cc(C)ccc1OCCN1CCCC1,n,n,n,n,x,x
O=C(COc1ccc([N+](=O)[O-])cc1)Nc1cccc2cccnc12,n,5.9,n,n,n,n
Cc1ccc2c(c1)OCC(c1nc3ccc(-c4ccncc4)cc3[nH]1)O2 (stereo not drawn),n,5.1,n,n,n,n
CC1Cc2ccccc2N1C(=O)c1ccc2c(c1)OCO2 (stereo not drawn),n,n,n,n,x,x
COC(=O)[C@@H]1CC[C@H](C)[C@@H](c2ccc(C)cc2)N1C(=O)c1ccc(/C=N/OC[C@@H](O)[C@H]2O[C@@H]3OC(C)(C)O[C@@H]3[C@H]2O)cc1,x,6.7,n,n,n,n
O=C1c2ccncc2C(=O)N1c1ccc(F)cc1,n,5.9,n,n,n,n
CCCCNc1c(N2CCCC(C(=O)OCC)C2)c(=O)c1=O (stereo not drawn),n,5.1,n,n,n,n
CCN(CCN(C)C)Cc1cc(OC)c(OC)cc1[N+](=O)[O-],n,5.3,n,n,n,n
CC(C)CN1CCN(Cc2ccc3cccc(F)c3n2)CC1CCO (stereo not drawn),n,n,n,n,x,x
Cc1ccc(C(=O)COC(=O)c2ccc(NC(=O)c3ccc(Cl)cc3)cc2)cc1[N+](=O)[O-],n,n,n,n,x,x
CC(=O)n1cc(/C=c2\sc3nc4cc(C)c(C)cc4n3c2=O)c(-c2ccc(F)cc2)n1,n,6.1,n,n,n,n
Cc1ccc(-c2cc(C(=O)N3CCCCC3C)no2)cc1 (stereo not drawn),n,n,n,n,x,x
CCCNC(=O)CCn1nc(-c2ccc(C)cc2)c2ccccc2c1=O,n,n,n,n,x,x
COc1ccccc1-c1ccc2c(c1)COC1(CCN(C)CC1)O2,n,n,n,n,x,x
CCOc1cc(C2C(C(=O)N3CCCCC3)=C(C)NC3=C2C(=O)CCC3)cc(Br)c1OC (stereo not drawn),n,4.9,n,n,n,n
O=C(Nc1ccc(-n2cnnn2)cc1)C1CCN(CC2CC=CCC2)CC1 (stereo not drawn),n,n,n,n,x,x
Cc1ccnc(N2C(=O)C3C4c5ccccc5C(c5ccccc54)C3C2=O)c1 (stereo not drawn),n,n,n,n,x,x
CCOC(=O)N1CCN(C(=O)CN2C(=O)CC(C)(C)S(=O)(=O)c3ccccc32)CC1,n,5.9,n,n,n,n
CN(C)c1ccc(/C=C2\C(=O)ON=C2c2ccccc2)cc1[N+](=O)[O-],n,5.8,72,n,n,n
COc1ccc(CCNc2nc(NC3CCC(O)CC3)nc3c2ncn3Cc2ccc(C(F)(F)F)cc2)cc1 (stereo not drawn),36,5.9,n,n,n,37
CCc1ccc(C2C(C(=O)OC(C)C)=C(C)NC3=C2C(=O)CC(c2cccs2)C3)s1 (stereo not drawn),n,n,n,n,x,x
COCc1cccc(-c2cncc(-c3ccc(O)cc3)n2)c1,n,n,n,n,x,x
COc1ccc(CNC(=O)CCCc2ccccc2)cc1,n,n,n,n,x,x
O=C(CCl)Nc1ccc2c(c1)OCCCO2,n,n,n,n,x,x
SMILES,TEAD-YAP inh,GPR151 ag,MITF inh,FBW7 act,GPR151 conf act,GPR119 ag
CC(=O)N1N=C(c2ccc3nccnc3c2)CC1c1ccccc1 (stereo not drawn),n,5.9,n,n,n,n
CCCOc1ccc2oc(=O)c3c(c2c1)CCCN3C(=O)CN1CCCC1,n,5.4,n,n,n,n
Cc1ccc2c(NC(=O)c3ccc(Cl)cc3)noc2n1,n,7.1,n,n,n,n
Cc1cc(C)c2c(=O)c3cccc(C)c3[nH]c2n1,n,n,n,n,x,x
Cc1ccc(-c2nnc(C3CCN(S(=O)(=O)c4ccc(Cl)s4)CC3)o2)cc1,n,7.0,n,n,n,n
Cc1cc(NC(=O)c2cccs2)ccc1NC(=O)c1cccs1,n,n,n,n,x,x
COC(=O)C1=C(C)N(c2ccc(Cl)cc2)C(=O)/C1=C\c1ccc(C(=O)OC)cc1,n,n,n,n,x,x
CC(=O)Nc1cccc(NC(=O)COc2ccc(Oc3ccccc3)cc2)c1,n,n,n,n,x,x
Cc1ccc(CNC(=O)CCNS(=O)(=O)c2ccc3[nH]c(=O)ccc3c2)cc1,n,n,n,n,x,x
COc1ccc2[nH]c(=O)c(CN(Cc3cccnc3)C(=O)Nc3ccccc3)cc2c1,n,n,n,n,x,x
Cc1cccn2c(=O)c3cc(C(=O)N4CCc5ccccc54)sc3nc12,n,5.0,n,n,n,n
COC(=O)c1ccc[n+](CC(=O)c2ccc(Br)cc2)c1,n,6.2,n,n,n,n
COc1ccc(CCNc2ccnc(-c3ccc(C(=O)NC4CC4)cc3)n2)cc1,33,5.5,n,n,n,n
CC1=C(C)/C(=N\OC(=O)Cc2ccccc2)C=CC1=O,n,n,n,n,x,x
COc1ccc(-c2oc3c(CC=C(C)C)c(O[C@@H]4O[C@H](CO)[C@@H](O)[C@H](O)[C@H]4O)cc(O)c3c(=O)c2O[C@@H]2O[C@@H](C)[C@H](O)[C@@H](O)[C@H]2O)cc1,n,6.8!,n,n,n,n
CC(NC(=O)c1ccccc1NC(=O)CN1C(=O)C2CC=CCC2C1=O)c1ccccc1 (stereo not drawn),n,n,n,n,x,x
CCCCc1ccc(NC(=O)CN2C(=O)CSC(C)C2=O)cc1 (stereo not drawn),n,n,n,n,x,x
CCOC(=O)C1=C(C)NC(C)=C(C(=O)OCC)C1c1ccccc1[N+](=O)[O-],n,n,n,n,x,x
CC(=O)c1ccc(OCC(=O)Nc2ccccc2)cc1,n,5.8,n,n,n,n
Cc1ccc(S(=O)(=O)Nc2ccccc2C(=O)NCc2ccco2)cc1[N+](=O)[O-],n,11,n,n,n,n
COc1ccccc1OCCOCCn1cnc2ccccc2c1=O,n,14,n,n,n,n
CC1(C)Oc2ccc(C(=O)N3CCCCCC3)cc2N(CC(=O)NCc2ccccc2)C1=O,n,n,n,n,x,x
Cc1cc(C(F)(F)F)c(C#N)c(SC2CC(=O)N(c3ccccc3)C2=O)n1 (stereo not drawn),n,9.3,n,n,n,n
N#Cc1c(NC(=O)c2ccc([N+](=O)[O-])cc2[N+](=O)[O-])sc2c1CCCC2,n,n,n,n,x,x
COc1cc(OC)cc(-c2nc(-c3ccccn3)no2)c1,n,n,n,n,x,x
CNS(=O)(=O)c1cccc(C(=O)OCC(N)=O)c1,n,8.8,n,n,n,n

# High-throughput results deposited in PubChem BioAssay by The Scripps Research Institute Molecular Screening Center.
